# In PubChem BioAssay:
# Values joined by “and” are separate entries in the source; they are usually repeats but may differ in a detail not shown here. Equal values may be shown once.
# Assay: modulators of S6 phosphorylation in cells, primary screen, cell-based, A549, cytoblot, luminescence, serum-stimulated (AID 1158);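 further: serum-stimulated A549 lung adenocarcinoma cells; signal is phosphorylated S6 detected by cytoblot immunostaining with HRP secondary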
# Settings: A549 phospho-S6 cytoblot, 5 h, higher = more signal
row,Compound,z-score
1,COC(=O)C1=C(C)N(Cc2ccccc2)[C@]23O[C@](C(=O)OC)(C(=O)N2[C@@H]1c1ccccc1)[C@@H](C(=O)OC)[C@H]3C(=O)OC,-0.046 and 0.635
2,CO[C@@H]1COC(=O)CC=C[C@H](C)COC(=O)[C@H](C)NC(=O)CC=C[C@H]1C,-0.677
3,COC(=O)C1=C(C)N(Cc2ccccc2)C2=C(C(C)=O)[C@H](c3ccccc3)[C@@](O)(C(=O)OC)C(=O)N2[C@@H]1c1ccccc1,0.582 and 3.5
4,C[N+](C)(C)CCCCNC(=O)[C@H]1C[C@H]2C(=O)N[C@@H](CCCC[N+](C)(C)C)C(=O)N2[C@H]1c1cccc(OCCO)c1,0.2 and -0.314
5,CCOC(=O)NN=C1C[C@@H](O)[C@@H](O)[C@@H]2[C@@H]3C(=O)N(Cc4ccc5c(c4)OCO5)C(=O)[C@@H]3CC[C@@H]12,-0.403
6,C[N+](C)(C)CCCCNC(=O)[C@H]1C[C@H]2C(=O)N[C@@H](CCCC[N+](C)(C)C)C(=O)N2[C@H]1c1ccc(O)cc1,-0.809 and 0.448
7,O=c1n(-c2ccccc2)c(=O)n2n1CC[C@@H]1C(=NOC[C@@H](O)COCc3ccco3)[C@H]3O[C@H]3[C@@H](O)[C@@H]12,0.473 and -0.975
8,C=C[C@@H](C)[C@H](O)c1ccc(O)c2ccccc12,0.166 and 0.217
9,COC(=O)C1=C(C)N(Cc2ccccc2)C2=C(C(C)=O)C[C@@](O)(C(=O)OC)C(=O)N2[C@@H]1c1ccccc1,0.268 and 2.46
10,CCC[C@@H]1C[C@@]1(CCC)[C@@H](NC(=O)c1ccc(-c2ccccc2)cc1)c1cccc(Cl)c1,-0.366 and -0.0422
11,C=CCN(CCCC)C(=O)C1N(CCOCCO)C(=O)C2C(C(=O)O)C3C=CC21O3 (stereo not given),-0.0621 and 0.53
12,C=CCN(Cc1ccccc1)C(=O)C1N(CCOCCO)C(=O)C2C(C(=O)O)C3C=CC21O3 (stereo not given),0.506 and 0.245
13,C=CC[C@@H](O)c1ccc(O)c2ccccc12,-0.241 and 0.206
14,CO[C@@H]1C=CCC(=O)N2CCC[C@H]2C(=O)OC[C@H](C)C(=O)OC[C@H]1C,0.0533
15,CN1C(=O)C2CC=C([C@H]3Oc4ccccc4S(=O)(=O)N4CCC[C@@H]34)CC2C1=O (stereo not given in full),-0.395 and -0.53
16,CCOC(=O)c1ccc(NC(=O)O[C@H]2[C@H](OC(=O)Nc3ccccc3)[C@@H](OC(=O)Nc3ccccc3)[C@@H](OC)O[C@@H]2CO)cc1,0.139 and 0.0102
17,C=CCN(Cc1ccccc1)C(=O)C(c1cccs1)N(C(=O)/C=C\C(=O)O)c1c(Cl)cccc1CO (stereo not given),0.0278 and -0.193
18,CC(CO)N1C(=O)[C@@H]2C3C(=O)OCCC=C[C@H]3OC23C=CCN(CCN2CCOCC2)C(=O)[C@@H]13 (stereo not given in full),-0.38 and -0.0957
19,CO[C@H]1COC(=O)CC=C[C@@H](C)COC(=O)[C@@H](OCc2ccccc2)C=C[C@@H]1C,0.21
20,CCCC[C@@H]1CN2[C@@H](CC[C@@H](C)[C@@H]2c2ccc(Br)cc2)C(=O)O1,-1.02 and -0.612

row,Compound,z-score
1,CCN1C(=O)[C@H]2[C@H]3[C@H](O)[C@H](O)CC(=NOC[C@@H](O)COCc4ccco4)[C@@H]3CC[C@H]2C1=O,0.485 and 0.312
2,C=CCN(CCCCC)C(=O)C(c1cccs1)N(C(=O)/C=C\C(=O)O)c1ccc(CCO)cc1 (stereo not given),0.0901 and -0.111
3,C=CCN(C(=O)C1N(c2c(Cl)cccc2CO)C(=O)C2C(C(=O)O)C3C=CC21O3)c1ccc(OC)cc1 (stereo not given),-0.403 and 1.78
4,C=CCN(CCCC)C(=O)C1N(C(C)(C)CO)C(=O)C2C(C(=O)O)C3C=CC21O3 (stereo not given),0.301 and -0.335
5,C=C[C@@H](C)[C@@H](O)c1ccc(OCCO)cc1,0.0021 and 0.856
6,C=CCN(CCCCC)C(=O)C1N(C(C)(C)CO)C(=O)C2C(C(=O)O)C3C=CC21O3 (stereo not given),0.0495 and 2.08
7,CCOC(=O)[C@@H]1CC2O[C@]23C[C@@H]1C(=O)N1CCC[C@@H]1[C@H]3O[Si](C)(C)C(C)(C)C (stereo not given in full),-0.111 and -0.206
8,CCOC(=O)C[C@H]1[C@H](OC(=O)c2ccccc2-c2ccccc2)[C@@H](NC(=O)Cc2ccc(OC)cc2)c2cc(OCCCO)ccc2N1C(=O)Cc1ccc(OC)cc1,0.551 and -0.0127
9,COC(=O)CC=C[C@@H](C)[C@@H](CO)NS(=O)(=O)c1ccc(C)cc1,-0.244 and 0.392
10,C[N+](C)(C)CCCCCCNC(=O)[C@@H]1C[C@@H]2C(=O)N[C@@H](CCCC[N+](C)(C)C)C(=O)N2[C@@H]1c1ccc(O)cc1,-0.336 and -0.254
11,COC(=O)C1=C(C)N(Cc2ccccc2)C2=C3C(=O)CCC[C@@H]3[C@@](O)(C(=O)OC)C(=O)N2[C@@H]1c1ccccc1,-0.0885 and 0.778
12,O=C1C[C@]2(c3ccc([N+](=O)[O-])cc3)C(=O)N(Cc3ccccc3)c3cc(CO)ccc3[C@H]2N1C1CCCCC1,0.483 and 2.97
13,CC(C)=CCCC(C)=CCON=C1C[C@@H](O)[C@@H](O)[C@@H]2[C@@H]3C(=O)N([C@@H](C)c4ccccc4)C(=O)[C@@H]3CC[C@H]12,1.27
14,C[C@@H]1CC[C@H]2C(=O)NC[C@@H](O)CN2[C@H]1c1ccc(Br)cc1,0.53 and -0.753
15,COc1ccc(O[C@H]2C=C[C@@H](c3ccccc3)O[C@@H]2COC(=O)CCC(C)=NO[C@H](C)c2cn([C@H](CO)Cc3ccccc3)nn2)cc1,-0.112 and -0.835
16,C=CCN(CCCC)C(=O)C(c1cccs1)N(C(=O)/C=C\C(=O)O)c1c(Cl)cccc1CO (stereo not given),1.21 and 0.596
17,CC(CO)N1C(=O)[C@@H]2C3C(=O)OCCC=C[C@H]3OC23C=CCN(c2ccc(Cl)cc2)C(=O)[C@@H]13 (stereo not given in full),-0.7 and -0.574
18,C=CCN(C(=O)C(c1cccs1)N(CCOCCO)C(=O)/C=C\C(=O)O)C(C)(C)C (stereo not given),0.234 and 0.15
19,C=C[C@H](OC)[C@@H](O)c1ccc(O)c(F)c1,-0.141 and 0.723
20,CC(CO)N1C(=O)[C@@H]2C3C(=O)OCCC=C[C@H]3OC23C=CCN(C(C)(C)C)C(=O)[C@@H]13 (stereo not given in full),1.11 and -0.113
